# Results reported in the supplement of paper PMC8728848.
# This is one part of a sample in which the strongest signals are shown more often than they occur.
# Experiments:
# Test in all cases: glycan array binding signal (z-score within array); higher = stronger binding
# Settings in all cases: glycan notation: IUPAC condensed, linker removed; mutation: E41G
# [1] = molecular target: Fuc(a1-2)Gal(b1-3)GalNAc
# Outline: (§1)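 Columns mapping to the same glycan were averaged after glycan names were converted to IUPAC-condensed notation. The data come from 3228 arrays in the Consortium for Functional Glycomics database, limited to those with an available protein sequence. Binding is reported as a within-array Z-score averaged across arrays of one protein sequence and across linkers.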
# [2] = molecular target: Fuc(a1-2)Gal(b1-3)GlcNAc(b1-3)GalNAc
# Outline: as §1
# [3] = molecular target: Fuc(a1-2)Gal(b1-3)GlcNAc(b1-3)[Fuc(a1-2)Gal(b1-3)GlcNAc(b1-6)]GalNAc
# Outline: as §1
# [4] = molecular target: Fuc(a1-2)Gal(b1-3)GlcNAc6S
# Outline: as §1
# [5] = molecular target: Fuc(a1-2)Gal(b1-3)[Fuc(a1-4)]GlcNAc
# Outline: as §1
# [6] = molecular target: Fuc(a1-2)Gal(b1-4)GlcNAc6S
# Outline: as §1
# [7] = molecular target: Fuc(a1-2)Gal(b1-4)[Fuc(a1-3)]GlcNAc(b1-2)[Fuc(a1-2)Gal(b1-4)[Fuc(a1-3)]GlcNAc(b1-4)]Man(a1-3)[Fuc(a1-2)Gal(b1-4)[Fuc(a1-3)]GlcNAc(b1-2)Man(a1-6)]Man(b1-4)GlcNAc(b1-4)GlcNAc
# Outline: as §1
# [8] = molecular target: Fuc(a1-2)Gal6S(b1-4)Glc6S
# Outline: as §1
# [9] = molecular target: Fuc(a1-2)[Gal(a1-3)]Gal(b1-4)Glc
# Outline: as §1
# [10] = molecular target: Fuc(a1-2)[Gal(a1-3)]Gal(b1-4)GlcNAc(b1-2)Man(a1-3)[Fuc(a1-2)[Gal(a1-3)]Gal(b1-4)GlcNAc(b1-2)Man(a1-6)]Man(b1-4)GlcNAc(b1-4)GlcNAc
# Outline: as §1
# [11] = molecular target: Fuc(a1-2)[Gal(a1-3)]Gal(b1-4)GlcNAc(b1-3)GalNAc
# Outline: as §1
# [12] = molecular target: Fuc(a1-2)[GalNAc(a1-3)]Gal(b1-3)GlcNAc(b1-2)Man(a1-3)[Fuc(a1-2)[GalNAc(a1-3)]Gal(b1-3)GlcNAc(b1-2)Man(a1-6)]Man(b1-4)GlcNAc(b1-4)[Fuc(a1-6)]GlcNAc
# Outline: as §1
# [13] = molecular target: Fuc(a1-2)[GalNAc(a1-3)]Gal(b1-4)GlcNAc(b1-3)Gal(b1-4)GlcNAc(b1-3)Gal(b1-4)GlcNAc
# Outline: as §1
# [14] = molecular target: Gal(a1-3)Gal(b1-3)GlcNAc
# Outline: as §1
# [15] = molecular target: Gal(a1-3)Gal(b1-3)[Fuc(a1-4)]GlcNAc(b1-2)Man(a1-3)[Gal(a1-3)Gal(b1-3)[Fuc(a1-4)]GlcNAc(b1-2)Man(a1-6)]Man(b1-4)GlcNAc(b1-4)GlcNAc
# Outline: as §1
# [16] = molecular target: Gal(b1-2)Gal
# Outline: as §1
# [17] = molecular target: Gal(b1-3)GalNAc(a1-3)[Fuc(a1-2)]Gal(b1-4)Glc
# Outline: as §1
# [18] = molecular target: Gal(b1-3)GlcNAc(b1-2)Man(a1-3)[Gal(b1-3)GlcNAc(b1-2)Man(a1-6)]Man(b1-4)GlcNAc(b1-4)GlcNAc
# Outline: as §1
# [19] = molecular target: Gal(b1-3)GlcNAc(b1-2)Man(a1-3)[Gal(b1-3)GlcNAc(b1-2)Man(a1-6)]Man(b1-4)GlcNAc(b1-4)[Fuc(a1-6)]GlcNAc
# Outline: as §1
# [20] = molecular target: Gal(b1-3)GlcNAc(b1-3)Gal(b1-3)GlcNAc
# Outline: as §1
# [21] = molecular target: Gal(b1-3)GlcNAc(b1-3)Gal(b1-4)GlcNAc(b1-2)[Gal(b1-3)GlcNAc(b1-3)Gal(b1-4)GlcNAc(b1-6)]Man(a1-6)[Gal(b1-3)GlcNAc(b1-3)Gal(b1-4)GlcNAc(b1-2)Man(a1-3)]Man(b1-4)GlcNAc(b1-4)[Fuc(a1-6)]GlcNAc
# Outline: as §1
# [22] = molecular target: Gal(b1-3)[Fuc(a1-4)]GlcNAc(b1-3)Gal(b1-4)[Fuc(a1-3)]GlcNAc
# Outline: as §1
# [23] = molecular target: Gal(b1-3)[Neu5Ac(b2-6)]GalNAc
# Outline: as §1
# [24] = molecular target: Gal(b1-4)GlcNAc(b1-2)Man(a1-3)[Gal(b1-4)GlcNAc(b1-2)Man(a1-6)]Man(b1-4)GlcNAc(b1-4)[Fuc(a1-6)]GlcNAc
# Outline: as §1
# [25] = molecular target: Gal(b1-4)GlcNAc(b1-2)[Gal(b1-4)GlcNAc(b1-4)]Man(a1-3)[Gal(b1-4)GlcNAc(b1-2)Man(a1-6)]Man(b1-4)GlcNAc(b1-4)GlcNAc
# Outline: as §1
# [26] = molecular target: Gal(b1-4)GlcNAc(b1-3)Gal(b1-4)GlcNAc(b1-3)Gal(b1-4)GlcNAc(b1-3)Gal(b1-4)GlcNAc(b1-2)[Gal(b1-4)GlcNAc(b1-3)Gal(b1-4)GlcNAc(b1-3)Gal(b1-4)GlcNAc(b1-3)Gal(b1-4)GlcNAc(b1-6)]Man(a1-6)[Gal(b1-4)GlcNAc(b1-3)Gal(b1-4)GlcNAc(b1-3)Gal(b1-4)GlcNAc(b1-3)Gal(b1-4)GlcNAc(b1-2)Man(a1-3)]Man(b1-4)GlcNAc(b1-4)[Fuc(a1-6)]GlcNAc
# Outline: as §1
# [27] = molecular target: Gal(b1-4)GlcNAc(b1-3)Gal(b1-4)[Fuc(a1-3)]GlcNAc(b1-3)Gal(b1-4)[Fuc(a1-3)]GlcNAc
# Outline: as §1
# [28] = molecular target: Gal4S6S(b1-4)GlcNAc
# Outline: as §1
# [29] = molecular target: Gal6S(b1-4)Glc
# Outline: as §1
# [30] = molecular target: GalNAc(b1-3)Gal(a1-4)Gal(b1-4)GlcNAc
# Outline: as §1
# [31] = molecular target: GlcNAc(b1-2)[GlcNAc(b1-4)]Man(a1-3)[GlcNAc(b1-4)][GlcNAc(b1-2)Man(a1-6)]Man(b1-4)GlcNAc(b1-4)GlcNAc
# Outline: as §1
# [32] = molecular target: GlcNAc(b1-2)[GlcNAc(b1-6)]Man(a1-6)[GlcNAc(b1-2)Man(a1-3)]Man(b1-4)GlcNAc(b1-4)GlcNAc
# Outline: as §1
# [33] = molecular target: GlcNAc(b1-3)Gal(b1-4)GlcNAc(b1-2)Man(a1-3)[GlcNAc(b1-3)Gal(b1-4)GlcNAc(b1-2)Man(a1-6)]Man(b1-4)GlcNAc(b1-4)GlcNAc
# Outline: as §1
# [34] = molecular target: GlcNAc(b1-3)Gal(b1-4)GlcNAc(b1-3)Gal(b1-4)GlcNAc(b1-3)Gal(b1-4)GlcNAc(b1-3)Gal(b1-4)GlcNAc(b1-2)[GlcNAc(b1-3)Gal(b1-4)GlcNAc(b1-3)Gal(b1-4)GlcNAc(b1-3)Gal(b1-4)GlcNAc(b1-3)Gal(b1-4)GlcNAc(b1-6)]Man(a1-6)[GlcNAc(b1-3)Gal(b1-4)GlcNAc(b1-3)Gal(b1-4)GlcNAc(b1-3)Gal(b1-4)GlcNAc(b1-3)Gal(b1-4)GlcNAc(b1-2)Man(a1-3)]Man(b1-4)GlcNAc(b1-4)[Fuc(a1-6)]GlcNAc
# Outline: as §1
# [35] = molecular target: GlcNAc(b1-6)Gal(b1-4)GlcNAc
# Outline: as §1
# [36] = molecular target: Kdn(a2-3)Gal(b1-4)GlcNAc
# Outline: as §1
# [37] = molecular target: Man(a1-2)Man(a1-2)Man(a1-3)Man
# Outline: as §1
# [38] = molecular target: Man(a1-2)Man(a1-2)Man(a1-6)[Man(a1-3)]Man
# Outline: as §1
# [39] = molecular target: Man(a1-2)Man(a1-3)Man
# Outline: as §1
# [40] = molecular target: Man(a1-2)Man(a1-3)[Man(a1-2)Man(a1-6)]Man
# Outline: as §1
# [41] = molecular target: Man(a1-2)Man(a1-3)[Man(a1-2)Man(a1-6)]Man(a1-6)[Man(a1-2)Man(a1-2)Man(a1-3)]Man
# Outline: as §1
# [42] = molecular target: Man(a1-2)Man(a1-3)[Man(a1-6)]Man(a1-6)[Man(a1-2)Man(a1-3)]Man(b1-4)GlcNAc(b1-4)GlcNAc
# Outline: as §1
# [43] = molecular target: Man(a1-2)Man(a1-6)[Man(a1-3)]Man(a1-6)[Man(a1-2)Man(a1-2)Man(a1-3)]Man
# Outline: as §1
# [44] = molecular target: Man(a1-2)Man(a1-6)[Man(a1-3)]Man(a1-6)[Man(a1-2)Man(a1-2)Man(a1-3)]Man(b1-4)GlcNAc(b1-4)GlcNAc
# Outline: as §1
# [45] = molecular target: Man(a1-3)[Man(a1-6)]Man(a1-6)[Man(a1-2)Man(a1-3)]Man(b1-4)GlcNAc(b1-4)GlcNAc
# Outline: as §1
# [46] = molecular target: Neu5Ac(a2-3)Gal(b1-3)GalNAc(b1-4)Gal(b1-4)Glc
# Outline: as §1
# [47] = molecular target: Neu5Ac(a2-3)Gal(b1-3)GlcNAc6S
# Outline: as §1
# [48] = molecular target: Neu5Ac(a2-3)Gal(b1-4)GlcNAc(b1-3)Gal(b1-4)GlcNAc(b1-3)[Neu5Ac(a2-3)Gal(b1-4)GlcNAc(b1-3)Gal(b1-4)GlcNAc(b1-6)]GalNAc
# Outline: as §1
# [49] = molecular target: Neu5Ac(a2-6)Gal
# Outline: as §1
# [50] = molecular target: Neu5Ac(a2-6)Gal(b1-4)GlcNAc(b1-2)[Neu5Ac(a2-6)Gal(b1-4)GlcNAc(b1-6)]Man(a1-6)[Neu5Ac(a2-6)Gal(b1-4)GlcNAc(b1-2)Man(a1-3)][GlcNAc(b1-4)]Man(b1-4)GlcNAc(b1-4)GlcNAc
# Outline: as §1
# [51] = molecular target: Neu5Ac(a2-6)Gal(b1-4)GlcNAc(b1-3)Gal(b1-4)GlcNAc(b1-3)Gal(b1-4)GlcNAc(b1-2)Man(a1-3)[Neu5Ac(a2-6)Gal(b1-4)GlcNAc(b1-3)Gal(b1-4)GlcNAc(b1-3)Gal(b1-4)GlcNAc(b1-2)Man(a1-6)]GalNAc
# Outline: as §1
# [52] = molecular target: Neu5Ac(a2-6)Gal(b1-4)GlcNAc(b1-6)[Gal(b1-3)GlcNAc(b1-3)]Gal(b1-4)Glc
# Outline: as §1
# [53] = molecular target: Neu5Ac(a2-8)Neu5Ac(a2-8)Neu5Ac(a2-3)Gal(b1-4)Glc
# Outline: as §1
# [54] = molecular target: Neu5Gc(b2-6)Gal(b1-4)GlcNAc
# Outline: as §1
binder,measurement,setting,value
CVN-E41G (protein) MHHHHHHENLYFQSGNFSQACYNSAIQGSVLTSTCIRTNGGYNTSSIDLNSVIGNVDGSLKWQGSNFIETCRNTQLAGSSELAAECKTRAQQFVSTKINLDDHIAAIDGTLKYE,glycan array binding signal (z-score),[1],-0.178
same,glycan array binding signal (z-score),[2],-0.168
same,glycan array binding signal (z-score),[3],-0.093
same,glycan array binding signal (z-score),[4],-0.182
same,glycan array binding signal (z-score),[5],-0.157
same,glycan array binding signal (z-score),[6],-0.144
same,glycan array binding signal (z-score),[7],0.014
same,glycan array binding signal (z-score),[8],-0.023
same,glycan array binding signal (z-score),[9],-0.166
same,glycan array binding signal (z-score),[10],-0.122
same,glycan array binding signal (z-score),[11],-0.189
same,glycan array binding signal (z-score),[12],0.532
same,glycan array binding signal (z-score),[13],-0.163
same,glycan array binding signal (z-score),[14],-0.138
same,glycan array binding signal (z-score),[15],1
same,glycan array binding signal (z-score),[16],-0.147
same,glycan array binding signal (z-score),[17],-0.175
same,glycan array binding signal (z-score),[18],0.069
same,glycan array binding signal (z-score),[19],-0.141
same,glycan array binding signal (z-score),[20],-0.13
same,glycan array binding signal (z-score),[21],1.02
same,glycan array binding signal (z-score),[22],-0.151
same,glycan array binding signal (z-score),[23],-0.158
same,glycan array binding signal (z-score),[24],-0.15
same,glycan array binding signal (z-score),[25],-0.165
same,glycan array binding signal (z-score),[26],-0.125
same,glycan array binding signal (z-score),[27],-0.099
same,glycan array binding signal (z-score),[28],-0.19
same,glycan array binding signal (z-score),[29],-0.138
same,glycan array binding signal (z-score),[30],-0.154
same,glycan array binding signal (z-score),[31],-0.148
same,glycan array binding signal (z-score),[32],-0.145
same,glycan array binding signal (z-score),[33],-0.152
same,glycan array binding signal (z-score),[34],-0.123
same,glycan array binding signal (z-score),[35],-0.121
same,glycan array binding signal (z-score),[36],-0.154
same,glycan array binding signal (z-score),[37],7.32
same,glycan array binding signal (z-score),[38],9.78
same,glycan array binding signal (z-score),[39],5.5
same,glycan array binding signal (z-score),[40],8.72
same,glycan array binding signal (z-score),[41],11
same,glycan array binding signal (z-score),[42],6.59
same,glycan array binding signal (z-score),[43],8.16
same,glycan array binding signal (z-score),[44],8.78
same,glycan array binding signal (z-score),[45],4
same,glycan array binding signal (z-score),[46],-0.111
same,glycan array binding signal (z-score),[47],-0.165
same,glycan array binding signal (z-score),[48],-0.126
same,glycan array binding signal (z-score),[49],-0.168
same,glycan array binding signal (z-score),[50],-0.139
same,glycan array binding signal (z-score),[51],-0.112
same,glycan array binding signal (z-score),[52],-0.167
same,glycan array binding signal (z-score),[53],-0.173
same,glycan array binding signal (z-score),[54],-0.155
